# Assay results taken from PubChem BioAssay (EPA / NIEHS).
# Active and inactive are the calls of the source. Rule for the calls: active = hit-call score of the fitted dose curve at least 0.9, where 1 is the maximum; inconclusive = response in the unintended direction; inactive = score below 0.9.
# Target: Peroxisome proliferator-activated receptor gamma (Homo sapiens) (UniProt P37231)
# Assay: OT_PPARg_PPARgSRC1_1440: Odyssey Thera (OT) 24-hour Protein-Complementation Assay for Peroxisome Proliferator-activated Receptor Gamma/ SRC-1 Co-activator (AID 2283388);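 note: nuclear to cytoplasmic ratio of reconstituted Venus YFP fluorescence in fixed imaged cells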
# Description: OT_PPARg_PPARgSRC1_1440 is a cell-based assay that uses HEK293T, a human kidney cell line, with measurements taken at 24 hours after chemical dosing in a 384-well plate.OT_PPARg_PPARgSRC1_1440 is one of one assay component(s) measured or calculated from the OT_PPARg_PPARgSRC1_1440 assay. It is designed to make measurements of protein fragment complementation, a form of binding reporter, as detected with fluorescence intensity signals by Protein-fragment Complementation technology.Data from the assay component OT_PPARg_PPARgSRC1_1440 was analyzed into 1 assay endpoint. This assay endpoint, OT_PPARg_PPARgSRC1_1440, was analyzed in the positive analysis fitting direction relative to DMSO as the negative control and baseline of activity. Using a type of binding reporter, measures of receptor for gain-of-signal activity can be used to understand the binding at the pathway-level as they relate to the gene PPARG. Furthermore, this assay endpoint can be referred to as a primary readout, because the performed assay has only produced 1 assay endpoint. To generalize the intended target to other relatable targets, this assay endpoint is annotated to the nuclear receptor intended target family, where the subfamily is non-steroidal.
# The OT PPARg/SRC-1 assay assessed receptor-chemical interactions using a rapidly maturing, intensely fluorescent mutant of YFP known as Venus, rationally dissected into two separate fragments. The fragments were obtained as follows: first, fragments coding for YFP1 and YFP2 (corresponding to amino acid residues 1-158 and 159-239 of the full length YFP, respectively) were generated by oligonucleotide synthesis (Blue Heron Biotechnology), and then PCR mutagenesis was used to generate the mutant fragments IFP1 and IFP2. Fusion constructs were transfected into HEK293T cells with a (Gly4Ser)2 linker between the PPARg/SRC-1 and YFP fragment genes to facilitate complementation when interacting proteins bring fragments into close proximity. The construct is transiently transfected in HEK293T cells 48 hours prior to treatment with test compounds. Cells are seeded into optical quality 384-well poly-D-lysine coated plates in MEM alpha medium (Invitrogen) supplemented with 10 percent FBS (Gemini Bio-Products) 1 percent penicillin and 1 percent streptomycin, and grown in 37C incubator equilibrated to 5 percent CO2. Cells are allowed to adhere for 24 hours prior to treatment with compounds of interest or controls for 24 hours. Cells are fixed in 4 percent formaldehyde and stained with Draq5 (BioStatus) to identify cells and subcellular compartment boundaries prior to signal detection. 8 Images per well were acquired on an Evotec Opera at 2 wavelengths (488 and 635nm), and the ratio of fluorescence in the nucleus relative to fluorescence in the cytoplasm (N/C Ratio) in the 488nm channel was calculated for a minimum of 350 cells per image.
# Sequence of Peroxisome proliferator-activated receptor gamma (Homo sapiens) (P37231 whole entry, looked up): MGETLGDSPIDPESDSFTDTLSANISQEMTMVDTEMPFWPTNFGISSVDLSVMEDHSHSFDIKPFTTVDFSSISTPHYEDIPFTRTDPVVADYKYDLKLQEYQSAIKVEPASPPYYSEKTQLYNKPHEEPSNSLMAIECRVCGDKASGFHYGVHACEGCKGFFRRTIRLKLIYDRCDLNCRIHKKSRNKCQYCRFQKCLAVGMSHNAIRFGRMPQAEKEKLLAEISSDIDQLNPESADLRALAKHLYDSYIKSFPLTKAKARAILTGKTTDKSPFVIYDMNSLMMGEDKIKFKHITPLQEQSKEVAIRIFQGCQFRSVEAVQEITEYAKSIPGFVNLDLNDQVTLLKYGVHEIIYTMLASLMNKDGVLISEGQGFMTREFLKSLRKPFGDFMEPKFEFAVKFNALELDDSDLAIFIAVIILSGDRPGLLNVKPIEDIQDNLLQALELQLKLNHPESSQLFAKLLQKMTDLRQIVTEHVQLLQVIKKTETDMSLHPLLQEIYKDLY
row,Compound,outcome
1,Cc1cccc(O)c1,inactive
2,CC(O)CNCC(C)O (stereo not given),inactive
3,CCCCC(CC)COCCO (stereo not given),inactive
4,CCC(C)(C)C1CCC(OC)CC1 (stereo not given),inactive
5,NCCN1CCNCC1,inactive
6,CCc1cccc(O)c1,inactive
7,CCC(C)COC(=O)CC(C)C (stereo not given),inactive
8,COC(=O)c1ccc(C(=O)OC)cc1,inactive
9,CCCCC/C=C\C=C\C(=O)OCC,inactive
10,CCCC[N+](C)(CCCC)CCCC,inactive
11,CC1COC(=O)O1 (stereo not given),inactive
12,CCCCCC(=O)O[C@]1(C(C)=O)CC[C@H]2[C@@H]3CCC4=CC(=O)CC[C@]4(C)[C@H]3CC[C@@]21C,inactive
13,CCC(C)(CCCC(C)C)OC(C)=O (stereo not given),inactive
14,COc1ccccc1O,inactive
15,C=CC(O)CCCCC (stereo not given),inactive
16,OCC=Cc1ccccc1,inactive
17,CCC(C)(C)C1CCC(=O)CC1,inactive
18,CCCCCCCCCCCCS,inactive
19,CCCCCCCCOS(=O)(=O)O,inactive
20,COC(=O)C(C)Oc1ccc(Oc2ncc(C(F)(F)F)cc2Cl)cc1 (stereo not given),inactive

row,Compound,outcome
1,CCCCCC1C(=O)CCC1CC(=O)OC (stereo not given),inactive
2,CCCCOCCOCCO,inactive
3,CC(O)CN (stereo not given),inactive
4,[O-]/[N+](=N\O)c1ccccc1,inactive
5,CCCCCCCCCCCCN1CCOCC1,inactive
6,CCCCCCCCCCOC(=O)c1ccccc1C(=O)OCCCCCCCC,inactive
7,C1=COCCC1,inactive
8,Cc1cccc(C)c1,inactive
9,CC(C)(C)c1cccc(O)c1,inactive
10,CCCCCCOc1ccc(O)cc1,inactive
11,C=C(C)C(=O)OCCC(C)OC(=O)C(=C)C (stereo not given),inactive
12,CCCc1ccc(O)cc1,inactive
13,COc1ccc2[nH]cc(CCNC(C)=O)c2c1,inactive
14,CCCO,inactive
15,CC(=O)Nc1cc(S(=O)(=O)O)cc2cc(S(=O)(=O)O)c(N=Nc3ccccc3)c(O)c12,inactive
16,CCCCCCC(C)O (stereo not given),inactive
17,CC(=O)c1ccc(O)cc1,inactive
18,O=C(O)CS,inactive
19,CC(=O)C1C(=O)C=C(C)OC1=O (stereo not given),inactive
20,COC(=O)c1cccc(C(=O)OC)c1,inactive
